Drawing on PubChem BioAssay (NCI), this text covers growth for 38 compounds.

The panel holds about 83,000 compounds, 20% with a hit somewhere; the sample as a whole holds those more often.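 Interpretation: 100, growth as untreated; towards 0, rising growth inhibition; 0, no net growth; 0 to -100, cell death. Compounds scoring below 10 were considered active.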 Unmarked numbers belong to inactive results. Activity calls are given as the source filed them.

The subject of this assay is T-47D breast. The experiment in a line: NCI-60 one-dose screen, 48 h (100 = growth as untreated, 0 = no growth, -100 = all killed). The following applies: 10 µM unless noted.
Turning to `O=C1c2cccnc2C(=O)c2nc3cc(N4CCN(C5CC5)CC4)ccc3nc21`, the growth was 22.5%.
`CC1NC(=S)NC(=O)/C1=C/c1cc(=O)oc2c1ccc1ccccc12` (stereo not drawn): the growth is 93.4%.
Consider `Clc1ccc2c(c1)c(-c1ccccc1)nc1nncn12`, for which the growth is 98.2%.
For the compound `O=C1Nc2ccccc2/C1=N/c1nc(-c2ccc(Cl)cc2)cs1`, the growth was 43.4%.
For the compound `CCCCCCNC(=O)Oc1ccc(/C(=C(/CC)Cc2ccccc2)c2ccc(OCCN(CC)CC)cc2)cc1`, the growth is 56.1%.
For `Clc1ccc(N2N=C(c3cccc(Nc4ccncc4)c3)CC2c2ccc(Br)cc2)cc1` (stereo not drawn), the growth is 48.7%.
In the case of `Cc1ccc(C2CC(c3cccc(Nc4ccncc4)c3)=NN2c2ccccc2)cc1` (stereo not drawn) it was -58.2% (active); in that of `CSc1nnc2c(=O)n(C)c(=O)n(C)c2n1`, 97.5%.
With `O=S(=O)(NCCCNc1nccc(-c2c(-c3cccc(O)c3)nc3occn23)n1)c1ccc(F)cc1`, the growth is 56.3%.
As for `O=C1Nc2c(ccc(Cl)c2Cl)/C1=C/c1ccc([N+](=O)[O-])cc1`, the growth is 85.3%.
The value for `Cc1cccc(Oc2ccc(Nc3ncnc4ccc(NC(=O)CN(C)C)cc34)cc2Cl)c1` was 39.4%; that for `CC(=O)c1cc2c(N)c(C(=O)Nc3cncc4ccccc34)sc2nc1C` was 93.8%.
In the case of `COc1ccc(-c2nc(N/N=C/c3c[nH]c4ccccc34)nc(N3CCOCC3)c2C#N)cc1` it was 94.9%.
Consider `Cc1ccc(S(=O)(=O)Nc2ccc(Cl)cc2)cc1`, for which the growth was 106%.
With `C=C1C(=O)O[C@H]2[C@H]1CC/C(COC(=O)CCCCCC(=O)OC/C1=C/CC[C@@]3(C)O[C@H]3[C@H]3OC(=O)C(=C)[C@@H]3CC1)=C\CC[C@@]1(C)O[C@@H]21`, the growth was 1.26% (active).
Regarding `CCCCCN1C=C/C(=C\C(=O)N(C)c2ccc(Br)cc2)c2ccccc21`, the growth is 84.3%.
With `C/C(=C(/c1ccccc1)c1ccc(OCC(O)CNCCN2CCOCC2)cc1)c1ccccc1` (stereo not drawn), the growth is 89.3%.
Take `Cn1c(COC(=O)NCCN2CCOCC2)nc2c(N3CCOCC3)nc(-c3ccccc3)nc21`: the growth is -28.9% (active).
For the compound `COc1cc(CCNc2nc3cc(N)cc(N)c3nc2-c2ccccc2)cc(OC)c1`, the growth was -31% (active).
For `O=C(Nc1nc(-c2ccccc2Cl)cs1)c1cc(-c2ccccc2)nc2ccc(Cl)cc12`, the growth was 74.1%.
For the compound `O=C1OC(=O)C2C1CC=CC2c1ccccc1` (stereo not drawn), the growth was 91.5%.
`CCCCCCCCCCCC(=O)C(CCCCCCCCCC)C(=O)Nc1ccccc1` (stereo not drawn): the growth was 92.1%.
For `COc1ccc(/C(=C\c2ccccc2)C(=O)O)cc1OC`, the growth was 85.7%.
In the case of `C=C1C(=O)O[C@H]2[C@H]1CC/C(COC(=O)/C=C/c1c[nH]c3ccccc13)=C\CC[C@@]1(C)O[C@@H]21`, the growth was -68.3% (active).
With `CC1=CC[C@@H]2CC[C@]3(C)[C@H](CC[C@@H]4[C@@]5(C)CCCNC(C)(C)[C@@H]5CC[C@]43C)[C@H]2[C@@H]1C`, the growth was 65%.
`N#CC1=C(N)Oc2c(ccc3ccccc23)C1c1ccc([N+](=O)[O-])cc1` (stereo not drawn): the growth was 74.6%.
The value for `CN(C)C(=O)OCc1nc2c(N3CCOCC3)nc(-c3ccccc3)nc2n1C` was -50.3% (active); that for `C=C(C)[C@@H]1CC[C@]2(C(=O)NCCCN(CCC#N)CCC#N)CC[C@]3(C)[C@H](CC[C@@H]4[C@@]5(C)CCC(=O)C(C)(C)[C@@H]5CC[C@]43C)[C@@H]12` was 102%.
In the case of `COc1ccc(-c2cnnc3c(-c4cccc(C(F)(F)F)c4)cnn23)cc1` it was 48.9%; in that of `CN1CCN(C(=O)[C@]2(C)CC[C@]3(C)CC[C@]4(C)C(=CC(=O)[C@@H]5[C@@]6(C)CCC(=O)NC(C)(C)[C@@H]6CC[C@]54C)[C@@H]3C2)CC1`, 79.9%; in that of `Cc1ccc2[nH]c(=S)n(-c3ccc(S(=O)(=O)Nc4ccc(Cl)nn4)cc3)c(=O)c2c1`, 96.7%.
In the case of `COc1cc(OC)c(/C=C/C(=O)c2ccc(Nc3ncnc4ccccc34)cc2)c(OC)c1`, the growth was 36.2%.
`O=C(/C=C/c1ccc[nH]1)c1ccc(-n2ccc(C(F)(F)F)n2)cc1`: the growth is 94.7%.
In the case of `COc1cc2nc(-c3ccc(C#N)cc3)[nH]c(=O)c2cc1OC` it was 112%; in that of `O=c1[nH]nc(-c2ccc(Br)cc2)cc1Cc1ccc(O)cc1`, 83.2%.
Consider `Clc1ccc(C2CC(c3cccc(Nc4ccncc4)c3)=NN2c2ccccc2)cc1` (stereo not drawn), for which the growth was 58.6%.
Consider `C=C(C)[C@@H]1CC[C@]2(CO)CC[C@]3(C)[C@H](CC[C@@H]4[C@@]5(C)CCCNC(C)(C)[C@@H]5CC[C@]43C)[C@@H]12`, for which the growth is 36.5%.
For `c1ccc(C2CC(c3cccc(Nc4ccncc4)c3)=NN2c2ccccc2)cc1` (stereo not drawn), the growth is 92.1%.
